# Results filed as inconclusive are left out. A call without a number means that no potency is given here. The source made the active and inactive calls. The call rests on the fitted dose curve; in most records, active means well fitted inhibition curve with a large enough effect; inconclusive means small, poorly fitted or top-dose-only effect; inactive means flat fitted curve, though single readings scatter.
# Test system: CRL-7250
# Assay: Cytotoxic Profiling of Annotated Libraries Using Quantitative High-Throughput Screening (AID 1296008); further: nearly all actives have a fitted effect of over 60% in size
# Conditions: Five cell lines viability, CellTiter-Glo ATP luminescence, 48-72 h; max response: hits give low values
# In short: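 Cells exposed to compounds for 48 or 72 hr at 37 degrees Celsius. Viability read as ATP-coupled luminescence with CellTiter-Glo after 10 min at room temperature.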
# Potency means the concentration at half of the fitted maximal effect.
SMILES,Potency,outcome,max response
CCc1nc(C(N)=O)c(Nc2ccc(N3CCC(N4CCN(C)CC4)CC3)c(OC)c2)nc1NC1CCOCC1,5.24 µM (active),,
OC1COC(OCC2OC(OCCc3ccccc3)C(O)C(O)C2O)C(O)C1O (stereo unspecified),,inactive,
CC(C)C(C#N)O[C@@H]1O[C@H](CO[C@@H]2OC[C@](O)(CO)[C@H]2O)[C@@H](O)[C@H](O)[C@H]1O (stereo partly specified),,,0.582% (inactive)
CC(=O)c1c(O)cc2cccc3c2c1CC(C)(O)O3 (stereo unspecified),,inactive,
O=C(CCCCc1ccc2ccccc2c1)C(F)(F)F,,,3.49% (inactive)
O=C(NCc1ccc(OC(F)(F)F)cc1)C1c2ccccc2C(=O)N1C1CCOCC1 (stereo unspecified),,inactive,
